Reference: the supplement of paper PMC11001985
Values without a mark were called inactive.

UniProt P11021, sequence (P11021 whole entry): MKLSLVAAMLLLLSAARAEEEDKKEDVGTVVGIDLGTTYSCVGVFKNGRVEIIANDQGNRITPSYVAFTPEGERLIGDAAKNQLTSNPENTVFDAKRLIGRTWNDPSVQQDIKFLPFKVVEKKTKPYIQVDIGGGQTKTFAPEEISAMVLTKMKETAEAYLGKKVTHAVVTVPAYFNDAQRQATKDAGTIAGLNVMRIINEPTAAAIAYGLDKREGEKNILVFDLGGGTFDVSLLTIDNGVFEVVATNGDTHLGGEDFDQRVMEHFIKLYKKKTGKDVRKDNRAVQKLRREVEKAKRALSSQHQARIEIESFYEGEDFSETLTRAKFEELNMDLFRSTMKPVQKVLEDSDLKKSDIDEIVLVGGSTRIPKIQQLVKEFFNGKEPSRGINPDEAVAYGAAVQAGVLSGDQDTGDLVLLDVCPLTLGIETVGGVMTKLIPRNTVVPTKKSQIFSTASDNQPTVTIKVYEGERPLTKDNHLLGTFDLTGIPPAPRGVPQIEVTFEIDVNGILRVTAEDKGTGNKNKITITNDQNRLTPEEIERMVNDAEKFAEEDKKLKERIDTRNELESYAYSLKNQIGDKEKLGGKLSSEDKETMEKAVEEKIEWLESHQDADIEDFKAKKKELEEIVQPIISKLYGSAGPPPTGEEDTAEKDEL
UniProt Q06830, sequence (Q06830 whole entry): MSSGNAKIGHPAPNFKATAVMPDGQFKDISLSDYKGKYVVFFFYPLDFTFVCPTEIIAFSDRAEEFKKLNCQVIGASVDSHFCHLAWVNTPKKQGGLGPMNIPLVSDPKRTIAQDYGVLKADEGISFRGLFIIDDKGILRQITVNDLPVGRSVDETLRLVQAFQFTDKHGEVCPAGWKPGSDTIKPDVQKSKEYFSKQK
UniProt Q29980, sequence (Q29980 whole entry): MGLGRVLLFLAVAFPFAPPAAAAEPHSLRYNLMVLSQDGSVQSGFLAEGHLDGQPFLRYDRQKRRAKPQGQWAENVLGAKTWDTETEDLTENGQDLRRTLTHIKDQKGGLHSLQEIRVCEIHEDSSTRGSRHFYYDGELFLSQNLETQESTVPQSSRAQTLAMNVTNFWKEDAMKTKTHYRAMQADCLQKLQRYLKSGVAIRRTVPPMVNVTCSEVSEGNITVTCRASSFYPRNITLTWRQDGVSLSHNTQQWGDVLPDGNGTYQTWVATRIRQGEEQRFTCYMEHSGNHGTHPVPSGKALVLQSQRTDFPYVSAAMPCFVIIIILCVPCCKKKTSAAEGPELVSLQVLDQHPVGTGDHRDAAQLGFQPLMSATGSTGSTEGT
UniProt P14384, sequence (P14384 whole entry): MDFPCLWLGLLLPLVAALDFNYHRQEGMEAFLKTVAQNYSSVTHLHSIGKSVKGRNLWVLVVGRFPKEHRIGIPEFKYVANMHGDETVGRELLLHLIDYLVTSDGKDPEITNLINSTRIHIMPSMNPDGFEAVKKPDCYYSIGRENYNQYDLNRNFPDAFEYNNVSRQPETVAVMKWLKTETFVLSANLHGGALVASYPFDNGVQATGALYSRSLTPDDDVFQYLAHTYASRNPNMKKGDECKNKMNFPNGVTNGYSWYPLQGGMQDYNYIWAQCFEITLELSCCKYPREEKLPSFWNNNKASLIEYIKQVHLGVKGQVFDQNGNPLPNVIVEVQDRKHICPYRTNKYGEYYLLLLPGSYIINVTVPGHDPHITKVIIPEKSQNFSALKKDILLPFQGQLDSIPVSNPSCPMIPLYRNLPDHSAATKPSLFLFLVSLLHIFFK
UniProt P18669, sequence (P18669 whole entry, looked up): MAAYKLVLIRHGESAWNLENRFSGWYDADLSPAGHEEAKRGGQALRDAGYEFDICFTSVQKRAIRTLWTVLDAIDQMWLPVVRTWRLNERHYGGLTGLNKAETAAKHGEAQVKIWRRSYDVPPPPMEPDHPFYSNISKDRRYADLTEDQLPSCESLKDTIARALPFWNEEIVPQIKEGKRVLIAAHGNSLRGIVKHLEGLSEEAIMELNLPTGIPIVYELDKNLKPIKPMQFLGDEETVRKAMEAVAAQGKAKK
UniProt Q00610, sequence (Q00610 whole entry): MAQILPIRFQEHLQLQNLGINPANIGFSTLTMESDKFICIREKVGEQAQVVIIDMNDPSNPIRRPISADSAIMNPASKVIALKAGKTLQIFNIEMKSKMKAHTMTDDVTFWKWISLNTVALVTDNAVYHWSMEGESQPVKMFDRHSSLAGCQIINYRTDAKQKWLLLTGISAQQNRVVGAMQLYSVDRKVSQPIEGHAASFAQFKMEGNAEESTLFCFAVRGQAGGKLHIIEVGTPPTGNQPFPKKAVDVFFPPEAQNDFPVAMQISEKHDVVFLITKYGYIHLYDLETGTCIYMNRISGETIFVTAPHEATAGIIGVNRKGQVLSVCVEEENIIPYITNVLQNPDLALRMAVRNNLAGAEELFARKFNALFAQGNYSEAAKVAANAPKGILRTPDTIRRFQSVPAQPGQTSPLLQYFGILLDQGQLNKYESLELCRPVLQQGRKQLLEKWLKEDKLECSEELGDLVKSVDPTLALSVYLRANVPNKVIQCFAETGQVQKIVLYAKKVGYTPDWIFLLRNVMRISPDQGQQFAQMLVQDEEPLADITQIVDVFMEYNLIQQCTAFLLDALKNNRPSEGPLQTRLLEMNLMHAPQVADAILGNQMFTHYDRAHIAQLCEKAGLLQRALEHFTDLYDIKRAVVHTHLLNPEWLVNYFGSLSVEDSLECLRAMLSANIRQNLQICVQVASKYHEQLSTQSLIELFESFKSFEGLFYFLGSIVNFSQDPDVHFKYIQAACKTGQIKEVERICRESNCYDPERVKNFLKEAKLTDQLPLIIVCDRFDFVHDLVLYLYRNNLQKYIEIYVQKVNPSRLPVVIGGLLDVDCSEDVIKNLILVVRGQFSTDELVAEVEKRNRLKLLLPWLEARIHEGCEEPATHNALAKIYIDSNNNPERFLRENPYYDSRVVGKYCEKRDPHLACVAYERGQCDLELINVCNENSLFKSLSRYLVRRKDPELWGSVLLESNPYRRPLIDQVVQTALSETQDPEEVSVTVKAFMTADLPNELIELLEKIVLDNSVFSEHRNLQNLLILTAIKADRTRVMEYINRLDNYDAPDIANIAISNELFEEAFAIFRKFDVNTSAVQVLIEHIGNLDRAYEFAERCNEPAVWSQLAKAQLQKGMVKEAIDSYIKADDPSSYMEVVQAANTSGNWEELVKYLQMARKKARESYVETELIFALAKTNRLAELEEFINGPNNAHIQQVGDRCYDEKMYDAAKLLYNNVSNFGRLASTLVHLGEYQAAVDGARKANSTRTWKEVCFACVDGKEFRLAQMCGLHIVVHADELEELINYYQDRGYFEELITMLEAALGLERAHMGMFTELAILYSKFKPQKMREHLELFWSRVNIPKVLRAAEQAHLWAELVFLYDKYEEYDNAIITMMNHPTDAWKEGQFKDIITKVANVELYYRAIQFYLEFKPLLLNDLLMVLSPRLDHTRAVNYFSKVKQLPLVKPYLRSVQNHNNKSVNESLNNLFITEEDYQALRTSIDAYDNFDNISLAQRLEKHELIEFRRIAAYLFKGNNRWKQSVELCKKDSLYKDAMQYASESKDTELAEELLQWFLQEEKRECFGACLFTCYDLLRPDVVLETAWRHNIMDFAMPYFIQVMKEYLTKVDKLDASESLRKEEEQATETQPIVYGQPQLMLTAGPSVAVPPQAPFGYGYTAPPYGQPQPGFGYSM
UniProt O00159, sequence (O00159 whole entry): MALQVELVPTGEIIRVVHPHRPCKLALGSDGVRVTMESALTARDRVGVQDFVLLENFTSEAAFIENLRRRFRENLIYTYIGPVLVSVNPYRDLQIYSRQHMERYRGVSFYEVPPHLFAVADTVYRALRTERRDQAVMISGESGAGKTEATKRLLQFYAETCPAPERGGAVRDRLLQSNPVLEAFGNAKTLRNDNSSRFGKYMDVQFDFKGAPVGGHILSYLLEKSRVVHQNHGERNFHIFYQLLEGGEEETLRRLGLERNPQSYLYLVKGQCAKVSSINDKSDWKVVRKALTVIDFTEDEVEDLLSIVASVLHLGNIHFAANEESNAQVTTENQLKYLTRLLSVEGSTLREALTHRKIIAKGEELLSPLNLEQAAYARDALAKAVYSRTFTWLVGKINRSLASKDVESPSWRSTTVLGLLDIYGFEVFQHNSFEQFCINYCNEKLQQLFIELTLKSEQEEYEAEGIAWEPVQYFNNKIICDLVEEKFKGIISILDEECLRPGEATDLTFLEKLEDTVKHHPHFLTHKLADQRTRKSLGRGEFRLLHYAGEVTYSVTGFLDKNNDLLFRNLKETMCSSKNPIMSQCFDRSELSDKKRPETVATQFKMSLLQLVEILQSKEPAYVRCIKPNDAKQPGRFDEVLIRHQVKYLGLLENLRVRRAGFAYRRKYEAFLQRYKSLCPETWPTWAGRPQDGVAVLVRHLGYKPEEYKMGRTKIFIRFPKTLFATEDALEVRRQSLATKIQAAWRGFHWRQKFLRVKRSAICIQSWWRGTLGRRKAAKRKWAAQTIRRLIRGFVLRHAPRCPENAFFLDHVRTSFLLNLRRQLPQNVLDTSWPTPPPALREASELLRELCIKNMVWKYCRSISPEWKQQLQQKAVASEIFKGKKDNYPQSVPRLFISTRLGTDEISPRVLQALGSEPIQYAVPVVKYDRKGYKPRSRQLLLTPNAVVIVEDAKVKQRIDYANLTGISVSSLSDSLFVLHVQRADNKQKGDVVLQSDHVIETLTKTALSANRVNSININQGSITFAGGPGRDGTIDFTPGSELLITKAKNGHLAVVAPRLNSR
UniProt P09601, sequence (P09601 whole entry): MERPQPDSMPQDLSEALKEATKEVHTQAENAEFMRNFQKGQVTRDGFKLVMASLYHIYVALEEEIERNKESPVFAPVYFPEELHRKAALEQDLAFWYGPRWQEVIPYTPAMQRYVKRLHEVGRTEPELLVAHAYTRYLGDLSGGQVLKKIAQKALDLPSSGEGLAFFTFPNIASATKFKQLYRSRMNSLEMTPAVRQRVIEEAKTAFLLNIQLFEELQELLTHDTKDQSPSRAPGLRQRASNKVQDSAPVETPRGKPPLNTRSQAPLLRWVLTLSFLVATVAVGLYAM

The targets below were run with C#CCNC(=O)CCSSCCC(=O)NCCc1ccc(C=O)c(C=O)c1 (assay: lysine labeling ratio R10:1 (500 µM / 50 µM probe), SILAC-ABPP in living cells; higher = lower intrinsic lysine reactivity toward the probe, active = 2 or less). Details: HeLa; probe concentrations 500 vs 50 µM.
In short: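 With forward and reverse label swaps, light and heavy SILAC HeLa cells, alive and in PBS at room temperature, were exposed to either 500 µM or 50 µM of an alkyne-tagged lysine probe bearing a disulfide link. After mixing, lysates were clicked to biotin-azide, cut with trypsin, pulled down on neutravidin, freed with DTT, alkylated and analysed on a TIMS-TOF Pro by LC-MS/MS. The per-lysine value R is the median over forward and reverse replicates of the filtered median high-probe/low-probe MS1 peptide ratio. It is capped at 20.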
UniProt P55072 (lysine site: K236) was tested, and the “lysine labeling ratio R10:1” value was 2.76. “PRDX1 (lysine site: K199) (UniProt Q06830)” was tested, and the “lysine labeling ratio R10:1” value was 2.6. “HMOX1 (lysine site: K243) (UniProt P09601)” was tested, and the “lysine labeling ratio R10:1” value was 1.07 (active). With UniProt Q29980 (lysine site: K196) the “lysine labeling ratio R10:1” value was 4.62. For “CYR61 (lysine site: K203) (UniProt O00622)”, the “lysine labeling ratio R10:1” value was 2.96. With “HSPA5 (lysine site: K521) (UniProt P11021)” the “lysine labeling ratio R10:1” value was 1.53 (active). With “HSPA5 (lysine site: K185) (UniProt P11021)” the “lysine labeling ratio R10:1” value was 3.68. With “ROBO1 (lysine site: K490) (UniProt Q9Y6N7)” the “lysine labeling ratio R10:1” value was 2.81. With “ADAM9 (lysine site: K368) (UniProt Q13443)” the “lysine labeling ratio R10:1” value was 3.66. In the case of “NUMA1 (lysine site: K645) (UniProt Q14980)”, the “lysine labeling ratio R10:1” value is reported as 1.09 (active). With “MYO1C (lysine site: K404) (UniProt O00159)” the “lysine labeling ratio R10:1” value was 1.66 (active). For “SPTAN1 (lysine site: K2187) (UniProt Q13813)”, the “lysine labeling ratio R10:1” value was 5.14. For “CLTC (lysine site: K389) (UniProt Q00610)”, the “lysine labeling ratio R10:1” value was 5.78. “ITGAV (lysine site: K233) (UniProt P06756)” was tested, and the “lysine labeling ratio R10:1” value was 2.51. With “PGAM1 (lysine site: K39) (UniProt P18669)” the “lysine labeling ratio R10:1” value was 3.67. With “CPM (lysine site: K135) (UniProt P14384)” the “lysine labeling ratio R10:1” value was 0.991 (active). “FLNA (lysine site: K704) (UniProt P21333)” was tested, and the “lysine labeling ratio R10:1” value was 1.61 (active).
